Compounds with a hit are over-represented: about 2.7% of the library has one in this group of screens.
HSP90 refold inh: blocks HSP90-mediated luciferase refolding in reticulocyte lysate; Rabbit reticulocyte lysate, luciferase refolding luminescence, 3 h; inhibition, % at 5.6 µM; 0.91% of 290,000 active;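 active = inhibition above the screen-wide mean plus 3 SD, computed separately per campaign, cut at about 16% in these data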;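 also: inhibitors lower the luminescence because luciferase stays unfolded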
SENP7 inh: SENP7 protease inhibition; recombinant SENP7, Z-RLRGG-aminoluciferin luminescence, 40 min; inhibition, % at 5 µM; 1.5% of 330,000 active; AID 434973;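 active = inhibition above about 50% at the single test dose, limit read from the data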
Target sequence (Q9BQF6 706-1050 limits assumed): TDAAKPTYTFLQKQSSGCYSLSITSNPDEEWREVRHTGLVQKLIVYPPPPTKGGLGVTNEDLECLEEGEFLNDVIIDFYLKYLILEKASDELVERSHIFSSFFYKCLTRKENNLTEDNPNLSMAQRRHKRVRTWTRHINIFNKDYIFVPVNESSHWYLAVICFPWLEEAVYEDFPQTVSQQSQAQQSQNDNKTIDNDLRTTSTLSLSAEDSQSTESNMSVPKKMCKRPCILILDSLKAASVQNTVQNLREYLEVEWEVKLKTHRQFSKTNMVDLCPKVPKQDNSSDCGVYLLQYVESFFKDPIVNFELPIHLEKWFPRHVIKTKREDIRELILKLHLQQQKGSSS
SENP8 block-1: SENP8 protease inhibition; inhibition, % at 10 µM; 1.2% of 330,000 active; Q96LD8; purified SENP8, Z-RLRGG-aminoluciferin cleavage, luminescence; AID 2540; in the data active = inhibition above about 50%
Target sequence (Q96LD8 whole entry, looked up): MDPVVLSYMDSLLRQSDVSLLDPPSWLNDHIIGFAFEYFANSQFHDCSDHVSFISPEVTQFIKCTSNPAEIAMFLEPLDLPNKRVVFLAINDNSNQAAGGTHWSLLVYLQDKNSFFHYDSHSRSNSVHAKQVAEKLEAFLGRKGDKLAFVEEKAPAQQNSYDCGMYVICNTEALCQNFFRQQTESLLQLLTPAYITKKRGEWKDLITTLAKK
SENP6 inh: inhibitors of human SENP6 protease; Q9GZR1; Recombinant SENP6 catalytic domain, aminoluciferin luminescence; inhibition, % at 10 µM; 1.8% of 330,000 active;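 active = inhibition above about 50% at the single tested dose, limit read from the data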
SENP8 block-2: SENP8 (human) protease inhibition. Q96LD8. recombinant SENP8, Nedd8 substrate fluorescence. inhibition, % at 20 µM. 0.64% of 360,000 active. AID 602440; in the data active = inhibition mostly above about 40%, no sharp cut-off; inactive = mostly below about 27%
Each line names hits and unclear results; the compound was inactive in the other large screens.

Cc1coc2c1C(=O)C(=O)c1c-2ccc2c1CCCC2(C)C	SENP8 block-2 61
CN(C)S(=O)(=O)n1cc(/C=C(\NC(=O)c2ccccc2Cl)C(=O)NCCN2CCOCC2)c2ccccc21	none
CCOC(=O)c1nn(-c2ccccc2)c(=O)c2c(N)scc12	SENP8 block-2 54.6
O=C(/C=C/c1cccc(Cl)c1)Nc1ccncc1	none
CCN(c1cccc(C(F)(F)F)c1)S(=O)(=O)c1ccc2c(c1)CCN2C(=O)C1CC1	none
O=C1C=C(/C=C/C2C=CC=CC2)C[C@@H](c2ccc(Cl)cc2)C1 (stereo partly drawn)	none (no result: HSP90 refold inh)
Cc1cccc2sc(N(CCCN(C)C)C(=O)c3ccc4ncsc4c3)nc12	HSP90 refold inh 16.6
COc1cc(C=NNc2ccc(S(=O)(=O)Nc3ccccc3C(=O)O)cc2[N+](=O)[O-])ccc1O	SENP8 block-2 45.8 (no result: HSP90 refold inh)
O=C(Nc1ccccn1)C12CC3CC(C1)CC(C(=O)Nc1ccccn1)(C3)C2	none
CN(C)c1cccc(/C=C(\C#N)c2ccccc2)c1	SENP8 block-1 57, SENP6 inh 55
CCCC(=O)Nc1ccc(C(=O)Nc2nc(CC(=O)OCC)cs2)cc1	none
Nc1ccc(OCc2ccco2)cc1	SENP7 inh 54.4
CCCCNC(=O)c1onc(CSc2cc(C)cc(C)c2)c1C(=O)O	none
c1ccc2c(c1)CCN(c1nc3cc4c(cc3s1)OCO4)C2	SENP7 inh 96, SENP8 block-1 94, SENP6 inh 88
COc1cc(/C=C2\SC(=S)N(NS(=O)(=O)c3ccccc3)C2=O)ccc1O	SENP8 block-2 48
CC(C)C[C@@H](CN)NC(=O)c1nc[nH]c1C(=O)N[C@@H](C)C(=O)CNC[C@H](CC(C)C)NC(=O)c1nc[nH]c1C(=O)N[C@@H](CC(=O)O)C(=O)O	none (no result: HSP90 refold inh, SENP7 inh, SENP8 block-1, SENP6 inh)
O=C(NCc1ccccc1)c1cccc(COc2cc(Cl)ccc2Cl)c1	none
COc1ccccc1N=Nc1ccc(O)c2ncccc12	SENP6 inh 65.4, SENP8 block-2 86.7
COC1=CC(=O)c2nc(Cl)ccc2C1=O	SENP8 block-2 88 (no result: HSP90 refold inh, SENP7 inh, SENP8 block-1, SENP6 inh)
CC(SCc1ccccc1)C(=O)N/N=C/c1ccc(OCC(=O)NCc2ccco2)cc1 (stereo not drawn)	none
COc1ccc(NS(=O)(=O)c2cc([N+](=O)[O-])ccc2N/N=C\c2c(C)[nH]c3ccccc23)cc1	SENP8 block-2 47
O=S(=O)(/N=C(/Nc1ccccc1F)c1ccccc1)c1ccccc1	none
CC(/C=C1\SC(=O)N(CCCC(=O)O)C1=O)=C\c1ccccc1	HSP90 refold inh 37 (no result: SENP7 inh, SENP8 block-1, SENP6 inh)
O=C(O)C(S)C(S)C(=O)O (stereo not drawn)	SENP8 block-2 49 (no result: HSP90 refold inh, SENP7 inh, SENP8 block-1, SENP6 inh)
CC1=C(C)C(=O)C(CCCCC#CCCCC#CCO)=C(C)C1=O	none
CCN(CC)c1ccc(/C=C(/C#N)c2nc3ccccc3[nH]2)c(OC(C)C)c1	HSP90 refold inh 16
O=C(Nc1ccc(N2CCOCC2)c(Cl)c1)c1ccccc1F	none
O=C1/C(=C\c2ccc([N+](=O)[O-])cc2)CCc2ccccc21	SENP7 inh 87, SENP8 block-1 91, SENP6 inh 82
C#CC1(NC(=O)NS(=O)(=O)c2ccc(C)cc2)CCCCC1	none
NC(=O)c1c(-c2ccccc2)oc2ccc(O)cc12	none
CCC(c1ccccc1)C(CC)c1cc(O)c(O)c(O)c1 (stereo not drawn)	SENP8 block-2 64 (no result: HSP90 refold inh, SENP7 inh, SENP8 block-1, SENP6 inh)
O=c1c(N=Nc2ccccc2)c[nH]n1-c1ccccc1	SENP8 block-2 54.0 (no result: HSP90 refold inh, SENP7 inh, SENP8 block-1, SENP6 inh)
COc1cc(C(=S)N2CCOCC2)cc(OC)c1OC(=O)c1ccc(C)cc1	none
CCN1CCN(c2cc(N3CCN(C(=O)c4ccco4)CC3)c3c4c(onc24)-c2ccccc2C3=O)CC1	SENP8 block-2 68
COc1ccc(CCNC(=O)COc2ccc(-c3ccccc3)cc2)cc1OC	none
CNc1nc(-c2ccc3c(c2)CCN3C(=O)c2ccccc2F)c(C)s1	none
COC(=O)c1ccc(NC(=O)c2ccc(F)cc2)o1	none
O=C(CSc1nnc(NC(=O)c2ccc3c(c2)OCO3)s1)NCc1ccco1	SENP7 inh 64.5
COc1cccc(-c2ccc(-c3noc(-c4cccs4)n3)c(OC)n2)c1	none
O=C(O)c1cccc(COc2ccccc2Cl)c1	SENP8 block-1 98.0, SENP6 inh 98.8 (no result: HSP90 refold inh)
CSc1nnc(-c2ccc(Cl)cc2Cl)o1	none
COC(=O)CN1C(=O)[C@H]2[C@@H](C3CC3)N3C(=O)CN(Cc4ccccn4)C(=O)[C@@]3(Cc3ccccc3)[C@H]2C1=O	none
CN1C(=O)/C(=C/c2ccc(O)c([N+](=O)[O-])c2)N(C)C1=S	SENP7 inh 82.6, SENP8 block-1 87.4, SENP6 inh 91.4
O=C(O)c1ccccc1NS(=O)(=O)c1ccc(N/N=C/c2cccc(O)c2O)c([N+](=O)[O-])c1	SENP8 block-2 39.4 (no result: HSP90 refold inh, SENP7 inh, SENP8 block-1, SENP6 inh)
COc1cc([N+](=O)[O-])cc(/C=N/NC(=O)c2ccc(C)nc2)c1O	SENP7 inh 77.3, SENP8 block-1 57.6, SENP6 inh 75.5
Cc1ccc(C=C2SC(=S)N(CCCC(=O)Nc3cccc(C(=O)O)c3)C2=O)cc1	none (no result: HSP90 refold inh, SENP7 inh, SENP8 block-1, SENP6 inh)
O=C(N/N=C/c1ccc([N+](=O)[O-])s1)c1ccccc1	SENP6 inh 50
COC1=C(OC)C(=O)C(CCCCCCCCCCO)=C(C)C1=O	HSP90 refold inh 27.4 (no result: SENP7 inh, SENP8 block-1, SENP6 inh)
Oc1csc(Cc2nc(-c3ccc4ccccc4c3)cs2)n1	SENP7 inh 66
Cc1ccc(N2C(=O)N(CC(=O)Nc3ccc(C)c(C)c3)C(=O)C2C)cc1 (stereo not drawn)	none (no result: HSP90 refold inh)
CCO[C@@H]1OC(C(=O)NCc2nc3ccccc3[nH]2)=C[C@H](c2cn(C(C)=O)c3ccccc23)[C@H]1CCCO	HSP90 refold inh 16
COC(=O)c1ccc(NC(=O)C2CCCN2S(=O)(=O)c2ccc(C)cc2)cc1 (stereo not drawn)	none
Cc1cccc(OC(=O)c2cccnc2)c1C	none
O=C(N/N=C/C=C/c1ccccc1)c1cccs1	none
COc1ccc([N+](=O)[O-])cc1C(=O)C(=O)c1ccccc1	SENP8 block-2 44
COc1ccc(C2=NC(c3ccccc3)CO2)cc1 (stereo not drawn)	HSP90 refold inh 16, SENP7 inh 50, SENP8 block-1 63, SENP6 inh 70 (no result: SENP8 block-2)
Cc1ccc2nc(NC(=O)CCCc3nc4ccccc4s3)sc2c1	none
CC(Oc1ccccc1)C(=O)N1CCN(S(=O)(=O)c2ccc(OC(F)(F)F)cc2)CC1 (stereo not drawn)	none (no result: HSP90 refold inh, SENP7 inh, SENP8 block-1, SENP6 inh)
CC1CCCN(C(=O)CCNC(=O)c2ccccc2Cl)C1 (stereo not drawn)	none
CCN(CC)c1nc(Oc2ccc(C(=O)OC)cc2)nc(N2CCOCC2)n1	none
CC1=Nc2cccc3cccc(c23)N1	SENP8 block-2 47
Nc1n[nH]c(N)c1N=Nc1ccc(F)cc1	SENP8 block-2 41
COC(=O)C1=C(C(=O)OC)SC(=C2C(=S)C(C)(C)N(C(=O)C3CC3)c3ccccc32)S1	SENP8 block-2 42
C(=N\n1cnnc1)/c1nc2ccccc2[nH]1	none
CSc1ccccc1C(=O)Nc1cc(C)cc(C)c1	none
O=C1C(Cl)=C(NCCN2CCOCC2)C(=O)c2ccccc21	SENP8 block-2 59
COc1ccc(NC(=O)c2ccc3c(c2)NC(=O)CS3)cc1S(=O)(=O)Nc1ccc(Br)cc1	none
CCOC(=O)c1n[nH]n(-c2cc(Cl)cc(Cl)c2)c1=O	none

From PubChem BioAssay
